Results published in PubChem BioAssay (NCATS).
Inconclusive results are not listed. Active and inactive are the calls of the source. Unless noted, calls follow the shape of the dose curve; as a rule, active = well fitted cell-killing curve with a large enough effect; inconclusive = small, poorly fitted or top-dose-only effect; inactive = flat fitted curve, though single readings scatter.

What was measured:
[1] = Cell Viability - LYMP2-025 (AID 976); settings: LYMP2-025 lymphoblastoid cell viability; series mostly up to 92.2 µM;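 also: plate controls were DMSO only for no effect and tetraoctylammonium bromide control for full effect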
Outline: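 Cytotoxicity read as loss of intracellular ATP (luciferase luminescence) after 24 h compound treatment at 37 C. Uses LYMP2-025 lymphoblastoid cells in 1536-well format; Hill-equation modelling gives AC50; tetraoctylammonium bromide as positive control.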

[2] = Cell Viability - LYMP2-002 (AID 977); settings: LYMP2-002 lymphoblastoid cell viability, qHTS; series mostly up to 92.2 µM;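 also: plate controls were DMSO only for no effect and 92 µM tetraoctylammonium bromide for full effect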
Outline: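 Human lymphoblastoid cells, 2500/well, complete medium; 5 h 37 C settle; compound 24 h 37 C; CellTiter-Glo, 30 min RT; luminescence. Decrease in ATP = cytotoxicity; AC50 via Hill equation.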

[3] = Cell Viability - LYMP2-006 (AID 978); settings: LYMP2-006 lymphoblastoid cell viability, qHTS; series mostly up to 92.2 µM; also: % is scaled to controls: 0 for no effect and ±100 for the full control effect; nearly all actives have a fitted effect of over 60% in size
Outline: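 In this cytotoxicity screen, the human lymphoblastoid line grew in complete medium with test compounds for 24 hr at 37 C. Cellular ATP served as the viability signal.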

[4] = Cell Viability - LYMP2-007 (AID 979); settings: LYMP2-007 lymphoblastoid cell viability; series mostly up to 92.2 µM;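 also: cells exposed to compound for 24 h before reading; 0% = DMSO only and the negative end = 92 µM tetraoctylammonium bromide; nearly all actives have a fitted effect of over 60% in size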
Outline: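 AC50 values come from Hill-equation fits of luminescent intracellular ATP (CellTiter-Glo, 30 min, room temperature) following 24 h compound exposure at 37 C. Cells: LYMP2-007 lymphoblastoid line, 2500 per well, in complete culture medium.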

[5] = Cell Viability - LYMP2-008 (AID 980); settings: LYMP2-008 lymphoblastoid cell viability, qHTS; series mostly up to 92.2 µM; also: % is scaled to controls: 0 for no effect and ±100 for the full control effect; nearly all actives have a fitted effect of over 60% in size
Outline: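 Cytotoxicity determined from ATP-dependent luciferase luminescence (CellTiter-Glo) following 24 h compound exposure of human lymphoblastoid LYMP2-008 cells at 37 C. Concentration-response data fitted to the Hill equation to give AC50.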

[6] = Cell Viability - LYMP2-010 (AID 981); settings: LYMP2-010 lymphoblastoid cell viability, qHTS; series mostly up to 92.2 µM; also: % is scaled to controls: 0 for no effect and ±100 for the full control effect; nearly all actives have a fitted effect of over 55% in size
Outline: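 CellTiter-Glo ATP luminescence measured cytotoxicity after 24 h compound exposure at 37 C. LYMP2-010 cells were seeded at 2500/well, with tetraoctylammonium bromide as control; concentration-response curves gave AC50 values by the Hill equation.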

[7] = Cell Viability - LYMP2-012 (AID 982); settings: LYMP2-012 lymphoblastoid cell viability qHTS; series mostly up to 92.2 µM;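 also: cellular ATP by luciferase luminescence where a drop means cytotoxicity; cells exposed to compound for one day before reading; 0% = DMSO only and full loss = 92 µM tetraoctylammonium bromide; nearly all actives have a fitted effect of over 55% in size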
[8] = Cell Viability - LYMP2-014 (AID 983); settings: LYMP2-014 lymphoblastoid cells, viability qHTS; series mostly up to 92.2 µM;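 also: plate controls were DMSO only for no effect and 92 µM tetraoctylammonium bromide for full effect; nearly all actives have a fitted effect of over 50% in size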
Outline: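 Intracellular ATP loss, read by luciferase luminescence, measures acute cytotoxicity after 24 h compound exposure of lymphoblastoid LYMP2-014 cells (2500/well, 37 C). Concentration-response data fitted to the Hill equation for AC50.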

[9] = Cell Viability - LYMP2-016 (AID 984); settings: LYMP2-016 lymphoblastoid cell viability, qHTS; series mostly up to 92.2 µM; also: % is scaled to controls: 0 for no effect and ±100 for the full control effect; nearly all actives have a fitted effect of over 55% in size
Outline: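 Concentration-dependent ATP depletion measured in LYMP2-016 lymphoblastoid cells, 24 h, 37 C; luciferase-based luminescent detection; Hill-equation AC50.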

[10] = Cell Viability - LYMP2-018 (AID 985); settings: LYMP2-018 lymphoblastoid cells, viability (qHTS); series mostly up to 92.2 µM;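 also: plate controls were DMSO only for no effect and tetraoctylammonium bromide at 92 µM for full effect; nearly all actives have a fitted effect of over 50% in size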
Outline: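 Viability read as CellTiter-Glo luminescence (cellular ATP) after 24 hr compound exposure at 37 C of 2500 LYMP2-018 lymphoblastoid cells/well, pre-plated 5 hr. Hill-equation modelling gave AC50.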

[11] = Cell Viability - LYMP2-020 (AID 986); settings: series mostly up to 92.2 µM;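 also: plate controls were DMSO only for no effect and tetraoctylammonium bromide at 92 µM for full effect; nearly all actives have a fitted effect of over 55% in size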
Outline: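 Cytotoxicity in qHTS format: luminescent ATP readout from CellTiter-Glo after 24 h compound exposure at 37 C in complete medium. LYMP2-020 lymphoblastoid cells were seeded at 2500/well; concentration-response data fitted to the Hill equation for AC50.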

[12] = Cell Viability - LYMP2-022 (AID 987); settings: LYMP2-022 lymphoblastoid cell viability; series mostly up to 92.2 µM
Outline: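 Cytotoxicity read as decreased cellular ATP (CellTiter-Glo luminescence, 30 min room temperature) after 24 hours compound exposure of 2500 lymphoblastoid LYMP2-022 cells/well at 37 C. Concentration-response data fitted with standard Hill equation for AC50.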

[13] = Cell Viability - LYMP2-024 (AID 988); settings: LYMP2-024 lymphoblastoid cell viability; series mostly up to 92.2 µM;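 also: plate controls were DMSO only for no effect and 92 µM tetraoctylammonium bromide for full effect; nearly all actives have a fitted effect of over 60% in size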
Outline: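 Cytotoxicity was taken as a decrease in ATP (CellTiter-Glo luminescence) after 24 hr compound exposure at 37 C of LYMP2-024 lymphoblastoid cells, 2500 cells/well. Concentration-response data were fitted to the Hill equation to give AC50.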

[14] = Cell Viability - LYMP2-026 (AID 989); settings: LYMP2-026 lymphoblastoid cell viability, qHTS; series mostly up to 92.2 µM; also: % is scaled to controls: 0 for no effect and ±100 for the full control effect; nearly all actives have a fitted effect of over 50% in size
Outline: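 Cytotoxicity read as ATP-dependent luminescence (CellTiter-Glo, 30 min room temperature) after 24 h compound treatment at 37 C. LYMP2-026 lymphoblastoid line seeded at 2500 cells/well; AC50 derived by standard Hill equation.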

[15] = Cell Viability - LYMP1-002 - Assay at 24 hr (AID 993); settings: LYMP1-002 lymphoblastoid cells viability; series mostly up to 92.2 µM; also: % is scaled to controls: 0 for no effect and ±100 for the full control effect
Outline: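 qHTS cytotoxicity at 24 h: CellTiter-Glo ATP luminescence in lymphoblastoid line LYMP1-002 incubated with compound at 37 °C. Concentration-response modeled with the Hill equation for AC50; tetraoctylammonium bromide served as positive control.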

[16] = Cell Viability - LYMP1-002 - Assay at 40 hr (AID 994); settings: LYMP1-002 lymphoblastoid cell viability; series mostly up to 92.2 µM
Outline: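 Cytotoxicity was read as loss of cellular ATP (CellTiter-Glo luminescence) after 40 hr compound exposure at 37 C of 2500 LYMP1-002 lymphoblastoid cells per well. Concentration-response data were fitted with the standard Hill equation to give AC50.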

[17] = qHTS Assay for Identification of Small Molecule Inducers of Hypoxia Response (AID 2120; active = well fitted curve in the direction sought with a large enough effect in the signal ratio, with a control signal flat, not every such curve was filed as active; the % refers to the signal ratio; also: 0% is about no effect); settings: hypoxia response reporter cells, beta-lactamase ratio readout; series mostly up to 104 µM
Outline: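 Reporter induction read as the CCF4 blue/green (460nm/530nm) emission ratio after 2.5 h dye loading at room temperature. ME-180 HRE-beta-lactamase cells received titrated compounds for 17 h at 37 degrees Celsius; AC50 values derived.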

[18] = molecular target: Estrogen receptor (Homo sapiens) (UniProt P03372); assay: qHTS assay for small molecule antagonists of estrogen receptor alpha signaling (AID 588513; active = well fitted curve in the direction sought with a large enough effect in the signal ratio, with a control signal flat, not every such curve was filed as active; the % refers to the signal ratio; also: % is scaled to controls: 0 for no effect and ±100 for the full control effect); settings: ER-alpha-UAS-bla HEK293, beta-lactamase ratio, antagonist mode; series mostly up to 76.9 µM
Chain of Estrogen receptor (Homo sapiens) (P03372 whole entry, looked up): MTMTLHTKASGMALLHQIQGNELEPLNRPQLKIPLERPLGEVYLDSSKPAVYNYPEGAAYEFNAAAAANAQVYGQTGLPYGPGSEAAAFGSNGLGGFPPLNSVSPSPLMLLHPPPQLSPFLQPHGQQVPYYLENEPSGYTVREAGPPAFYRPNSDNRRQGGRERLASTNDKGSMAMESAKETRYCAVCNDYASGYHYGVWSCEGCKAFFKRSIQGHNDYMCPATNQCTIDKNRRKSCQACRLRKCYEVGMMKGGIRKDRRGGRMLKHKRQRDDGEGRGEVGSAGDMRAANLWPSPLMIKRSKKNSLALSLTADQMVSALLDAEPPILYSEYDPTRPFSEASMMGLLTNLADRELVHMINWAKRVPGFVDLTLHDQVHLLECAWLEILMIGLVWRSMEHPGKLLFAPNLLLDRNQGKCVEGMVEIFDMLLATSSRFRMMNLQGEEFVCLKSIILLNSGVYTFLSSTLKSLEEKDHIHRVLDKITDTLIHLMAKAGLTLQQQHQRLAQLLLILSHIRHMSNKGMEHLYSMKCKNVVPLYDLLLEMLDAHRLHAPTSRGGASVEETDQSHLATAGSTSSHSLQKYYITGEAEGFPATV
Outline: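 Antagonist-mode qHTS in ER-alpha-UAS-bla HEK 293 cells: compound titration, 0.5nM estradiol for 18 h, CCF4 fluorescence, Hill-derived IC50.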

[19] = molecular target: Estrogen receptor (Homo sapiens) (UniProt P03372); assay: qHTS assay for small molecule agonists of estrogen receptor alpha signaling (AID 588514; calls by dose curve;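 also: 0% = vehicle only and 100% = reference agonist; nearly all actives have a fitted effect of over 70% in size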); settings: ER-alpha-UAS-bla HEK293, beta-lactamase ratio, 18 h; series mostly up to 76.8 µM
Outline: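 EC50 and efficacy came from Hill fits of beta-lactamase reporter signal (CCF4 dye, 2 h at room temperature) scaled between DMSO and 20 nM 17-beta-estradiol. Agonist mode: HEK293 ER-alpha-UAS-bla cells in charcoal/dextran-stripped serum medium, 18 h compound exposure at 37 C.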

[20] = molecular target: Androgen receptor (Homo sapiens) (UniProt P10275); assay: qHTS assay for small molecule agonists of androgen receptor signaling (AID 588515; active = well fitted curve in the direction sought with a large enough effect in the signal ratio, with a control signal flat; the % refers to the signal ratio; also: % is scaled to controls: 0 for no effect and ±100 for the full control effect); settings: AR-UAS-bla HEK293, beta-lactamase ratio, agonist 16 h; hits give high values
Chain of Androgen receptor (Homo sapiens) (P10275 whole entry, looked up): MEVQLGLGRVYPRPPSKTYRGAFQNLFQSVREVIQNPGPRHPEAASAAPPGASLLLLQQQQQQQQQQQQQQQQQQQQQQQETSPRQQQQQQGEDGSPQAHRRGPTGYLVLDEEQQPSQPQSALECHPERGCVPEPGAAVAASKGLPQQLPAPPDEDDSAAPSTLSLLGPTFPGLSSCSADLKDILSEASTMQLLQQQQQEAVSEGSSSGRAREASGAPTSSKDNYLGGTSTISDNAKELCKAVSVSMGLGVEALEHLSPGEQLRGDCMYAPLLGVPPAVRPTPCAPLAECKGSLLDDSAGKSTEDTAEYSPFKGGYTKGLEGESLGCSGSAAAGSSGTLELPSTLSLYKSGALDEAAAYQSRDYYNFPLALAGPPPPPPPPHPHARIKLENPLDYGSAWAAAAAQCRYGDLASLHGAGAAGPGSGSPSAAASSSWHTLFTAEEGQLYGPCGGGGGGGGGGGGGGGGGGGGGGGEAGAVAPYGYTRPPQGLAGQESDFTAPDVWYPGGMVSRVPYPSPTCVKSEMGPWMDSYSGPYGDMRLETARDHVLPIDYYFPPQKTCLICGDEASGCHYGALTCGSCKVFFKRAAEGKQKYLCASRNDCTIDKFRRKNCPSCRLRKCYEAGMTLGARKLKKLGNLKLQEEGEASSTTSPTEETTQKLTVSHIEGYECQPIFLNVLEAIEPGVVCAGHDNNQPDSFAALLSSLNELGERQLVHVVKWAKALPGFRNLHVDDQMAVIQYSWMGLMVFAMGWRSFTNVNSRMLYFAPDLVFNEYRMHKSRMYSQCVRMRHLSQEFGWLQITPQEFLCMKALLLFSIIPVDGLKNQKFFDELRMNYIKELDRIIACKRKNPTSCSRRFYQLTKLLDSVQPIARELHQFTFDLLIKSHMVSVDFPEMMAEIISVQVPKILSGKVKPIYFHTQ
Outline: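 Stimulation of an AR-responsive β-lactamase reporter in GripTite HEK293 cells was measured after 16 h compound exposure at 37 °C, via CCF4 fluorescence after 2 h RT. EC50 from Hill fits, normalized to R1881 at 30 nM.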

Cc1ccc(C)cc1
inactive: Potency [1] | Potency [2] | Potency [3] | Potency [4] | Potency [5] | Potency [6] | Potency [7] | Potency [8] | Potency [9] | Potency [10] | Potency [11] | Potency [12] | Potency [13] | outcome [14] | Potency [15] | Potency [16] | outcome [17] | outcome [18] | Potency [19] | activation [20] 10.6%

Cc1cccc(C)c1O
inactive: Potency [1] | Potency [2] | Potency [3] | Potency [4] | Potency [5] | Potency [6] | Potency [8] | Potency [9] | Potency [11] | Potency [12] | Potency [13] | outcome [14] | Potency [15] | Potency [16] | outcome [17] | outcome [18] | Potency [19] | activation [20] -2.64%

Nc1cccc(S(=O)(=O)O)c1
inactive: Potency [1] | Potency [2] | Potency [3] | Potency [4] | Potency [5] | Potency [6] | Potency [7] | Potency [8] | Potency [9] | Potency [10] | Potency [11] | Potency [12] | Potency [13] | outcome [14] | Potency [15] | Potency [16] | outcome [17] | outcome [18] | Potency [19] | activation [20] 6.82%

OCCO
inactive: Potency [1] | Potency [2] | Potency [3] | Potency [5] | Potency [6] | Potency [7] | Potency [8] | Potency [9] | Potency [10] | Potency [11] | Potency [12] | Potency [13] | Potency [15] | Potency [16] | outcome [17] | outcome [18] | Potency [19] | activation [20] -10.8%

NC(=O)c1cccc([N+](=O)[O-])c1
inactive: Potency [1] | Potency [2] | Potency [3] | Potency [4] | Potency [5] | Potency [6] | Potency [7] | Potency [9] | Potency [10] | Potency [11] | Potency [12] | Potency [13] | outcome [14] | Potency [15] | Potency [16] | outcome [17] | outcome [18] | Potency [19] | activation [20] 2.01%

c1ccc2c(c1)ccc1ncccc12
inactive: Potency [1] | Potency [2] | Potency [3] | Potency [4] | Potency [5] | Potency [6] | Potency [7] | Potency [8] | Potency [9] | Potency [11] | Potency [12] | Potency [13] | Potency [16] | outcome [17] | outcome [18] | Potency [19] | activation [20] 7.08%

C1CCC2OC2C1 (centres undefined)
inactive: Potency [1] | Potency [2] | Potency [3] | Potency [4] | Potency [5] | Potency [6] | Potency [7] | Potency [8] | Potency [9] | Potency [10] | Potency [11] | Potency [12] | Potency [13] | outcome [14] | Potency [15] | Potency [16] | outcome [17] | outcome [18] | Potency [19] | activation [20] -3.32%

FC(F)(F)c1cccc(Cl)c1
inactive: Potency [1] | Potency [2] | Potency [3] | Potency [4] | Potency [5] | Potency [6] | Potency [8] | Potency [9] | Potency [10] | Potency [11] | Potency [12] | Potency [13] | outcome [14] | Potency [15] | Potency [16] | outcome [17] | outcome [18] | Potency [19] | activation [20] 4.73%

CCCC(Cl)CCCC(Cl)CCC(Cl)CCC(Cl)CCC(Cl)CCCC(Cl)CCC (centres undefined)
inactive: Potency [1] | Potency [2] | Potency [3] | Potency [4] | Potency [5] | Potency [6] | Potency [10] | Potency [11] | Potency [12] | Potency [13] | outcome [14] | Potency [15] | Potency [16] | outcome [17] | outcome [18] | Potency [19] | activation [20] -5.75%

CCOc1ccc(NC(C)=O)cc1N
inactive: Potency [1] | Potency [2] | Potency [3] | Potency [4] | Potency [5] | Potency [6] | Potency [7] | Potency [8] | Potency [9] | Potency [10] | Potency [11] | Potency [12] | Potency [13] | outcome [14] | Potency [15] | Potency [16] | outcome [17] | outcome [18] | Potency [19] | activation [20] 0.896%

c1ccsc1
inactive: Potency [1] | Potency [2] | Potency [3] | Potency [5] | Potency [6] | Potency [7] | Potency [8] | Potency [9] | Potency [10] | Potency [11] | Potency [12] | Potency [13] | outcome [14] | Potency [15] | Potency [16] | outcome [17] | outcome [18] | Potency [19] | activation [20] -6.67%

C1COC1
inactive: Potency [1] | Potency [2] | Potency [3] | Potency [4] | Potency [5] | Potency [6] | Potency [8] | Potency [9] | Potency [10] | Potency [11] | Potency [12] | Potency [13] | outcome [14] | Potency [15] | Potency [16] | outcome [17] | outcome [18] | Potency [19] | activation [20] -10.3%

Nc1cccc([N+](=O)[O-])c1
inactive: Potency [1] | Potency [2] | Potency [3] | Potency [4] | Potency [6] | Potency [7] | Potency [8] | Potency [9] | Potency [10] | Potency [11] | Potency [12] | Potency [13] | outcome [14] | Potency [15] | Potency [16] | outcome [17] | outcome [18] | Potency [19] | activation [20] -5.67%

CNC(=O)N(c1ccccc1)c1ccccc1
inactive: Potency [2] | Potency [5] | Potency [6] | Potency [7] | Potency [9] | Potency [10] | Potency [11] | Potency [12] | Potency [13] | outcome [14] | Potency [15] | Potency [16] | outcome [17] | outcome [18] | Potency [19] | activation [20] -11.4%

O=C1CCCCC1
inactive: Potency [1] | Potency [2] | Potency [3] | Potency [4] | Potency [6] | Potency [7] | Potency [9] | Potency [10] | Potency [11] | Potency [12] | Potency [13] | outcome [14] | Potency [15] | Potency [16] | outcome [17] | outcome [18] | Potency [19] | activation [20] 14.6%
